# The supplement of paper PMC12645437, “Orthogonal IMiD-Degron Pairs Induce Selective Protein Degradation in Cells” (ACS Chemical Biology, 2025)
# In all, about 8,300 sequences were measured (“log2 fold change of degron read counts, EGFP-low vs EGFP+ sorted cells (limma voom), compound-induced degradation”: median about -1.1, highest 2% from about 3.2 on). Shown is part of a subset that was picked to be rich in the highest values.
# T1: CRBN, Q96SW2
# T1 chain: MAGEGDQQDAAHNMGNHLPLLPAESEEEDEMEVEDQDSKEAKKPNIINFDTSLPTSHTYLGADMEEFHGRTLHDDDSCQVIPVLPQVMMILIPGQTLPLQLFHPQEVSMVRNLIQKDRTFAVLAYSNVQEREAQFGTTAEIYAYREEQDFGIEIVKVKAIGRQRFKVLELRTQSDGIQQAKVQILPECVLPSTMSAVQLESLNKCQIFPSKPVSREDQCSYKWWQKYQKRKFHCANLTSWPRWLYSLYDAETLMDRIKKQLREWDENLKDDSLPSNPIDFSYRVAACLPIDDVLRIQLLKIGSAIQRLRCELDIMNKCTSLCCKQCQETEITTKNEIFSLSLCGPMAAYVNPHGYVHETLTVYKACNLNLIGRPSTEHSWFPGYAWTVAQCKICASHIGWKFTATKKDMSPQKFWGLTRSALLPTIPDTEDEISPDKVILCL
# Molecular target: T1, CRBN, Q96SW2
# Assay: log2 fold change of degron read counts, EGFP-low vs EGFP+ sorted cells (limma voom), compound-induced degradation; higher = more compound-induced degradation of the degron-EGFP fusion; degrons are variants of IKZF1/3 zinc finger 2; compound dose not given here
# Details: Jurkat, 18 h
# [1] = compound: compound 19 (5-tert-butyl-thalidomide)
# [2] = compound: compound 22 (5-morpholino-thalidomide)
# [3] = compound: compound 33 (diphenyl IMiD analogue)
# 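Further: pooled lentiviral library of zinc finger degron-EGFP fusions in mCherry-positive Jurkat cells, FACS-sorted after compound exposure, with degron abundance counted by next-generation sequencing.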
Sequence,log2 fold change of degron read counts [1],log2 fold change of degron read counts [2],log2 fold change of degron read counts [3],log2 fold change of degron read counts (compound: thalidomide)
"FMCNVCGAQFTQKGNLLRHIKL [46F_47M_49N_50V_52G_53A_54Q_55F_67L_, Q9UKT9]",-1.96,-1.18,1.65,-0.484
"FYCNVCGAEFTQKGNLLRHIKL [46F_47Y_49N_50V_52G_53A_54E_55F_67L_, Q9UKT9]",0.141,-0.307,-0.204,-1.92
"FDCSVCGHGFTQKGNLLRHIKL [46F_47D_49S_50V_52G_53H_54G_55F_67L_, Q9UKT9]",-2.13,-2.49,-2.85,-2.61
"FICEICGHPFTQKGNLLRHIKL [46F_47I_49E_50I_52G_53H_54P_55F_67L_, Q9UKT9]",-2.2,-1.74,-1.09,-0.749
"FTCNQCGAFFTQKGNLLRHIKL [46F_47T_49N_50Q_52G_53A_54F_55F_67L_, Q9UKT9]",-2.21,-2.47,-2.04,-1.89
"FMCDQCGAMFTQKGNLLRHIKL [46F_47M_49D_50Q_52G_53A_54M_55F_67L_, Q9UKT9]",-2.85,-3.27,-1.88,-2.89
"FVCEICGRYFTQKGNLLRHIKL [46F_47V_49E_50I_52G_53R_54Y_55F_67L_, Q9UKT9]",-1.62,-1.93,-1.15,-0.136
"LHCPICGFQCTQKGNLLRHIKL [46L_47H_49P_50I_52G_53F_54Q_55C_67L_, Q9UKT9]",2.57,2.67,2.36,1.96
"LACPICGFQCTQKGNLLRHIKL [46L_47A_49P_50I_52G_53F_54Q_55C_67L_, Q9UKT9]",3.44,2.59,1.86,1.78
"LGCPICGFQCTQKGNLLRHIKL [46L_47G_49P_50I_52G_53F_54Q_55C_67L_, Q9UKT9]",3.74,2.31,1.15,1.18
"LECPICGFQCTQKGNLLRHIKL [46L_47E_49P_50I_52G_53F_54Q_55C_67L_, Q9UKT9]",-0.146,-0.246,2.16,3.16
"LSCPICGFQCTQKGNLLRHIKL [46L_47S_49P_50I_52G_53F_54Q_55C_67L_, Q9UKT9]",2.31,2.18,1.54,1.93
"LVCPICGFQCTQKGNLLRHIKL [46L_47V_49P_50I_52G_53F_54Q_55C_67L_, Q9UKT9]",1.16,2.72,2.04,3.09
"FCCPQCGAHFTQKGNLLRHIKL [46F_47C_49P_50Q_52G_53A_54H_55F_67L_, Q9UKT9]",-1.46,-2.19,-0.412,-1.42
"FKCNQCGHPFTQKGNLLRHIKL [46F_47K_49N_50Q_52G_53H_54P_55F_67L_, Q9UKT9]",-2.61,-2.63,-2.72,-2.3
"LKCEICGFTCTQKGNLLRHIKL [46L_47K_49E_50I_52G_53F_54T_55C_67L_, Q9UKT9]",-1,-2.29,-1.73,0.124
"LGCEICGFTCTQKGNLLRHIKL [46L_47G_49E_50I_52G_53F_54T_55C_67L_, Q9UKT9]",2.28,2.37,0.519,0.415
"LDCEICGFTCTQKGNLLRHIKL [46L_47D_49E_50I_52G_53F_54T_55C_67L_, Q9UKT9]",0.0603,-0.828,-0.732,0.278
"LVCEICGFTCTQKGNLLRHIKL [46L_47V_49E_50I_52G_53F_54T_55C_67L_, Q9UKT9]",1.83,2.47,2.5,3.21
"LLCEICGFTCTQKGNLLRHIKL [46L_47L_49E_50I_52G_53F_54T_55C_67L_, Q9UKT9]",0.0109,-0.207,1.27,2.65
"LCCEICGFTCTQKGNLLRHIKL [46L_47C_49E_50I_52G_53F_54T_55C_67L_, Q9UKT9]",2.49,2.78,2.65,2.98
"LMCEICGFTCTQKGNLLRHIKL [46L_47M_49E_50I_52G_53F_54T_55C_67L_, Q9UKT9]",0.136,1.5,3.07,2.97
"LQCEICGFTCTQKGNLLRHIKL [46L_47Q_49E_50I_52G_53F_54T_55C_67L_, Q9UKT9]",1.59,2.54,2.34,3.65
"LWCEICGFTCTQKGNLLRHIKL [46L_47W_49E_50I_52G_53F_54T_55C_67L_, Q9UKT9]",3.55,3.79,3.08,1.83
"LACEICGFTCTQKGNLLRHIKL [46L_47A_49E_50I_52G_53F_54T_55C_67L_, Q9UKT9]",3.48,3.3,1.55,1.36
"LTCEICGFTCTQKGNLLRHIKL [46L_47T_49E_50I_52G_53F_54T_55C_67L_, Q9UKT9]",1.29,2.89,2.18,3.14
"LSCEICGFTCTQKGNLLRHIKL [46L_47S_49E_50I_52G_53F_54T_55C_67L_, Q9UKT9]",3.05,2.87,1.94,1.96
"LYCEICGFTCTQKGNLLRHIKL [46L_47Y_49E_50I_52G_53F_54T_55C_67L_, Q9UKT9]",3.57,3.51,3.19,2.25
